Inconclusive results are not listed. Where a call stands in place of a potency, no number is given. Activity calls are given as the source filed them. The call rests on the fitted dose curve; in most records, active means well fitted cell-killing curve with a large enough effect; inconclusive means small, poorly fitted or top-dose-only effect; inactive means flat fitted curve, though single readings scatter.
Potency means the concentration at half of the fitted maximal effect.

This assay in a line: Quantitative highthroughput screen to assess conditional lethalithy of P12 Ichikawa cells grown in RPMI1640 with untreated serum (RPMI+s) (AID 1963881). Further: nearly all actives have a fitted effect of over 35% in size. Conditions: ATP luminescence, 48 h; Potency: viability; series mostly up to 45.8 µM. An excerpt:
Assay Provider: Jason Cantor Ph.D.
Department of Biochemistry
University of Wisconsin-Madison, Madison, WI, USA
Chemical screening studies have identified drug sensitivities across hundreds of cancer cell lines but most putative therapeutics fail to translate. Discovery and development of drug candidates in models that more accurately reflect nutrient levels in human blood is a major challenge. Here we performed high-throughput screens in conventional versus Human Plasma-Like Medium (HPLM) to identify compounds that were "missed" when screening using the artificial culture condition. Sets of conditional anticancer compounds spanned phases of clinical development and included non-oncology drugs were assessed. […] We also traced conditional phenotypes for several chemotherapeutics to availability of HPLM-specific metabolites and confirmed others for compounds whose reported targets are encoded by nonessential genes. Our findings establish generalizable strategies for exploiting conditional lethality in HPLM to reveal therapeutic candidates and mechanisms of action in cancer cells.
Described herein are the results of each viability screens against three cell lines: NOMO1 (an acute myeloid leukemia cell line); P12-Ichikawa (a T-cell acute lymphoblastic leukemia); and SEM (a B-cell ALL). Each assay was screened using 3 different cell culture media: homemade human plasma-Like medium with 10% dialyzed fetal bovine serum (HPLM+ds); RPMI1640 with 10% untreated FBS and 5mM glucose (RPMI+s); and RPMI1640 with 10% dialyzed fetal bovine serum and 5 mM glucose (RPMI+ds).
PROTOCOL TABLE (as described by Inglese J, Shamu CE and Guy RK. 2007)
SEQUENCE No. (e.g., 1, 2, 3, etc.); […] (e.g., Cells, Incubation, Reagent, etc.); VALUE and DESCRIPTION.
1; Cells; 5 uL; white, solid bottom 1536-well Greiner assay plate.
2; Compounds; 23 nL; Kalypsis pin tool (Wako USA) equipped with a 1536-well pin head to transfer to the assay plates.
3; Incubation; 48 hours; 37C incubation.
4; Reagent; 3 uL; CellTiter Glo (Promega).
5; Incubation; 5 min, room temperature
6; Detection; Luminescence, Viewlux PerkinElmer.
NOTES (numbers refer to Sequence numbers above)
1. Briefly, 5 ul of cell reagent was dispensed using a Multidrop Combi Dispenser. The NOMO1 and SEM cells were plated at 500 cells/well and the P12-Ichikawa line at 1000 cells/well.
2. After seeding the cells, 23 nL of MIPE 4.1 library compounds (in DMSO) were added to each plate using a Kalypsys 1536 Pintool dispenser. Bortezomib at final concentration of […] and DMSO were added to each plate as positive and negative controls respectively. For each screen, MIPE 4.1 compounds were added over an eleven-point concentration range […] in 3-fold dilutions.
3. Each plate was covered with a stainless steel gasketed lid to prevent evaporation and incubated for 48 hour at 37C, 95% relative humidity, and 5% CO2.
4-5. Three microliter CellTilter-GloTM luminescent substrate mix (Promega) reagent was added to the assay plate and incubated at room temperature for 5 min.
6. The luminescence signal was measured using a ViewLux (PerkinElmer) multiplate reader with a 2 second exposure time per plate. Data for each compound were normalized as percent viability such that measurements for DMSO and the empty well controls in each plate were defined as 100% and 0%, respectively.
Consider `NC(=O)c1ccc(-c2nc(-c3ccc4c(c3)OCO4)c(-c3ccccn3)[nH]2)cc1`, for which the Potency entry was “inactive”.

Regarding `CC[C@]1(O)C[C@H]2CN(CCc3c([nH]c4ccccc34)[C@@](C(=O)OC)(c3cc4c(cc3OC)N(C=O)[C@H]3[C@@](O)(C(=O)OC)[C@H](OC(C)=O)[C@]5(CC)C=CCN6CC[C@]43[C@@H]65)C2)C1`, the Potency is 0.0264 µM (active). As to `O=C(NCc1ccccc1)[C@H](Cc1ccccc1)NC(=O)[C@@H]1O[C@@H]1C(=O)NCCc1ccc(O)cc1`, the Potency entry was “inactive”. For `COc1ccc(C2(C#N)CCC(C(=O)O)CC2)cc1OC1CCCC1` (stereo not given) the value was “inactive”. Regarding `Fc1ccc(Cl)cc1-c1nc(Nc2ccncc2)c2nccnc2n1`, the Potency entry is “inactive”. The value for `CC(=O)OC[C@@H]1O[C@@H](n2ccc(=O)[nH]c2=O)[C@H](OC(C)=O)[C@H]1OC(C)=O` was “inactive”. The value for `COc1ccc2nc(S(=O)Cc3ncc(C)c(OC)c3C)[nH]c2c1` (stereo not given) was “inactive”; that for `CNC(=O)c1cc(COc2nnc(Nc3ccc(Cl)cc3)c3ccoc23)ccn1` was “inactive”. For `COc1cc2c(cc1OC)C1CC(=O)C(CC(C)C)CN1CC2` (stereo not given) the value was “inactive”; for `CN(c1nccc(=O)[nH]1)C1CCN(c2nc3ccccc3n2Cc2ccc(F)cc2)CC1`, “inactive”. On to `CN(C)N=Nc1nc[nH]c1C(N)=O`, for which the Potency is 2.09 µM (active).

For the compound `COc1ccc2c(c1)c(CC(=O)OCC(=O)O)c(C)n2C(=O)c1ccc(Cl)cc1`, the Potency entry is “inactive”. For `COc1nc(N)nc2c1ncn2[C@@H]1O[C@H](CO)[C@@H](O)[C@@H]1O` the value was “inactive”; for `CN(C)CC[C@H](CSc1ccccc1)Nc1ccc(S(=O)(=O)NC(=O)c2ccc(N3CCN(Cc4ccccc4-c4ccc(Cl)cc4)CC3)cc2)cc1[N+](=O)[O-]`, 2.64 µM (active); for `CCCCOc1c(C(=O)c2c(F)cc(C)cc2F)cnc2n[nH]cc12`, “inactive”. Take `CC[C@H](CC[C@@H](C)[C@H]1CC[C@H]2[C@@H]3CC=C4C[C@@H](O)CC[C@]4(C)[C@@H]3CC[C@]12C)C(C)C`: the Potency result was “inactive”. The value for `CCCCCCCCCCCC(CC1OC(=O)C1CCCCCC)OC(=O)C(CC(C)C)NC=O` (stereo not given) was 20.9 µM (active); that for `CCc1ccc(C(=O)Nc2cc(CN3CCN(C)CC3)cc(C(F)(F)F)c2)cc1C#Cc1cnc2ccnn2c1` was “inactive”.

Regarding `O=C(CCCN1CCC(O)(c2ccc(Cl)cc2)CC1)c1ccc(F)cc1`, the Potency entry is “inactive”. Take `Cc1cc(O)c2c(c1)C(=O)c1cccc(O)c1C2=O`: the Potency entry was “inactive”.

`Clc1ccc(C(c2ccc(Cl)cc2)n2cc[n+](CC(OCc3ccc(Cl)cc3Cl)c3ccc(Cl)cc3Cl)c2)cc1` (stereo not given): the Potency was 20.9 µM (active). For `COCCNCCCn1c(C(=O)CF)c(-c2ccc(C)cc2)c2c(N)ncnc21` the value was “inactive”; for `Cn1c(=O)c(-c2c(Cl)cccc2Cl)cc2cnc(Nc3cccc(C(=O)O)c3)nc21`, “inactive”.

For `CC(C)N1[N]C(=C2C=c3cc(O)ccc3=N2)c2c(N)ncnc21`, the Potency is 4.18 µM (active). As to `CC[C@]1(O)C[C@@H]2CN(CCc3c([nH]c4ccccc34)[C@@](C(=O)OC)(c3cc4c(cc3OC)N(C=O)[C@@H]3C45CCN4CC=C[C@](CC)([C@H]45)[C@@H](OC(C)=O)[C@]3(O)C(=O)OC)C2)C1` (stereo not given in full), the Potency result was “inactive”. For `CCOC(=O)[C@H](CCc1ccccc1)N[C@@H](C)C(=O)N1CCCC1C(=O)O` (stereo not given in full) the value was “inactive”; for `COc1ccc(CCC(=O)Nc2nc3ccc(Cl)cc3s2)cc1OC`, “inactive”; for `CCOC(=O)N1CCC(=C2c3ccc(Cl)cc3CCc3cccnc32)CC1`, “inactive”. The value for `CCOc1cc(C(C)(C)C)ccc1C1=N[C@@](C)(c2ccc(Cl)cc2)[C@@](C)(c2ccc(Cl)cc2)N1C(=O)N1CCN(CC(=O)N2CCOCC2)CC1` was “inactive”; that for `C#C[C@]1(O)CC[C@H]2[C@H]3CCc4cc(OC)ccc4[C@H]3CC[C@@]21C` was “inactive”; that for `Nc1nc(OCc2ccccc2)c2[nH]cnc2n1` was “inactive”.

In the case of `O=C1NC(=O)C(=Cc2ccc3nccc(-c4ccncc4)c3c2)S1`, the Potency was 1.87 µM (active). The value for `Nc1ccn([C@@H]2CS[C@H](CO)O2)c(=O)n1` was “inactive”; that for `Cc1noc(-c2ccc(CSCCC(=O)O)cc2)c1NC(=O)OC(C)c1ccccc1Cl` (stereo not given) was “inactive”; that for `CCOC(=O)C1=C(C)NC2=C(C(=O)CC(C)(C)C2)C1c1ccc(-c2ccccc2)cc1` (stereo not given) was “inactive”. Turning to `O=c1oc2cc(O)ccc2s1`, the Potency result was “inactive”. `O=C(O)c1cc(O)c2c(c1)C(=O)c1cccc(O)c1C2=O`: the Potency entry is “inactive”. The value for `CC(C)NCC(O)COc1ccc(CCOCC2CC2)cc1` (stereo not given) was “inactive”.

On to `CCCCN(CCCC)CC(O)c1cc(Cl)cc2c1-c1ccc(Cl)cc1C2=Cc1ccc(Cl)cc1` (stereo not given), for which the Potency entry is “inactive”. For `Cn1cnc(=N)c2[nH]cnc21` the value was 7.43 µM (active).

Source of the values: PubChem BioAssay (NCATS).
